Results reported in PubChem BioAssay.

System: not listed separately
Assay: inhibitors of PAF-induced NFkB signaling in CF airway cells, dose response, cell-based, uHTS hits, panel, cytotoxicity readout (AID 624344)
Conditions: CF bronchial epithelial cells, PAF-induced NFkB reporter inhibition, with PAF, run 1; at 79 µM (top of the series) unless noted; in the data active = activity above about 50%; inactive = the rest

`O=Nc1ccc(NO)c2ccccc12` gave an inhibition of 77.1% [at 39.5 µM].

First: O=C(COC(=O)c1ccccc1C(=O)c1ccc(Cl)c([N+](=O)[O-])c1)NC1CCCCCC1
Second: CCOC(=O)c1sc(NC(=O)c2cccc(S(=O)(=O)N3CCc4ccccc43)c2)c(C#N)c1C
The inhibition of the first is higher: 110% for the first, 79.6% for the second.

First: CCOc1ccccc1NC(=O)c1nc(S(=O)(=O)Cc2ccccc2)ncc1Cl
Second: CCS(=O)(=O)c1ncc(Cl)c(C(=O)Nc2ccccc2OC)n1
The inhibition of the first is lower: 78% for the first, 95.8% for the second.

First: CC(C)C[C@@H](CN1CCCC1CN1C(=S)NC[C@@H]1Cc1ccc(O)cc1)N1C[C@H](Cc2ccc(O)cc2)N(CC2CCCCCC2)C1=S (stereo partly specified)
Second: Clc1ccc(Cn2ncc3c(N4CCN(c5ccccc5)CC4)ncnc32)cc1
The inhibition of the first is higher: 116% for the first, 109% for the second.

Going from `O=C(Nc1ccc2ccccc2c1)c1ccccc1O` to `COc1ccc(N(Cc2cc(=O)[nH]c3ccccc23)C(=O)CCl)cc1`, the inhibition falls from 102% to 92.3%.

Going from `COc1cc(NC(=O)Cn2ncc(Cl)c(Cl)c2=O)c(C)cc1[N+](=O)[O-]` to `Cc1ccc(C(=O)Nc2cccc(C(F)(F)F)c2)cc1NC(=O)c1nccnc1N`, the inhibition falls from 97.1% to 75.2%.

First: COc1ccc(-c2cc(-c3nc4ccccn4c3NCc3ccccc3)ccc2OC)cc1
Second: Cc1nn(-c2ccccc2)c(Cl)c1C(=O)N1CCN(c2ncnc3c2cnn3-c2ccccc2)CC1
The inhibition of the first is lower: 105% for the first, 114% for the second.

Compound `Cn1ncc2c(O/N=C(\N)c3ccc(C(C)(C)C)cc3)ncnc21` has an inhibition of 101%.

System: not listed separately
Assay: as above
Conditions: CF bronchial epithelial cells, PAF-induced NFkB reporter inhibition, with PAF, run 2; at 79 µM (top of the series) unless noted

Going from `O=Nc1ccc(NO)c2ccccc12` to `O=C(Nc1ccc2ccccc2c1)c1ccccc1O`, the inhibition rises from 48.9% to 90.4%.

Compared with `O=C(COC(=O)c1ccccc1C(=O)c1ccc(Cl)c([N+](=O)[O-])c1)NC1CCCCCC1`, `CCOC(=O)c1sc(NC(=O)c2cccc(S(=O)(=O)N3CCc4ccccc43)c2)c(C#N)c1C` is lower in inhibition: 99.7% for the first, 80.5% for the second.

Going from `CCOc1ccccc1NC(=O)c1nc(S(=O)(=O)Cc2ccccc2)ncc1Cl` to `CCS(=O)(=O)c1ncc(Cl)c(C(=O)Nc2ccccc2OC)n1`, the inhibition rises from 83.5% to 86%.

First: CC(C)C[C@@H](CN1CCCC1CN1C(=S)NC[C@@H]1Cc1ccc(O)cc1)N1C[C@H](Cc2ccc(O)cc2)N(CC2CCCCCC2)C1=S (stereo partly specified)
Second: Clc1ccc(Cn2ncc3c(N4CCN(c5ccccc5)CC4)ncnc32)cc1
The inhibition of the first is higher: 101% for the first, 94.9% for the second.

First: COc1cc(NC(=O)Cn2ncc(Cl)c(Cl)c2=O)c(C)cc1[N+](=O)[O-]
Second: Cc1ccc(C(=O)Nc2cccc(C(F)(F)F)c2)cc1NC(=O)c1nccnc1N
The inhibition of the first is higher: 91.1% for the first, 76% for the second.

Going from `COc1ccc(N(Cc2cc(=O)[nH]c3ccccc23)C(=O)CCl)cc1` to `COc1ccc(-c2cc(-c3nc4ccccn4c3NCc3ccccc3)ccc2OC)cc1`, the inhibition rises from 88.4% to 96.6%.

First: Cn1ncc2c(O/N=C(\N)c3ccc(C(C)(C)C)cc3)ncnc21
Second: Cc1nn(-c2ccccc2)c(Cl)c1C(=O)N1CCN(c2ncnc3c2cnn3-c2ccccc2)CC1
The inhibition of the first is higher: 112% for the first, 98.4% for the second.

Biological target: Tumor necrosis factor receptor superfamily member 10B (Homo sapiens) (UniProt O14763)
Sequence (O14763 whole entry, looked up): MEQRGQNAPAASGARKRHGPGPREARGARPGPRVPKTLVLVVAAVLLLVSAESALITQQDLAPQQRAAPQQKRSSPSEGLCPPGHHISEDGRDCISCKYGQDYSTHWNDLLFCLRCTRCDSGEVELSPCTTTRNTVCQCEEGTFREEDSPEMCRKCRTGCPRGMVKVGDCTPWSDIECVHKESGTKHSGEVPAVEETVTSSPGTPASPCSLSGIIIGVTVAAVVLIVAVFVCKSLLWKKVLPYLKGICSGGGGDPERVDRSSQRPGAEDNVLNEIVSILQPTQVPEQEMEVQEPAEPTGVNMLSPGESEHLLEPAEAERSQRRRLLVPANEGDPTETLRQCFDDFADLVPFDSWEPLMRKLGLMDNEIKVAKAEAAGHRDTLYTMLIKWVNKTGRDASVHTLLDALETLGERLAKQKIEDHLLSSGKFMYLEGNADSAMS
Assay: caspase-8 TRAIL sensitization, hit retest, confirmation, cell-based, NB7+caspase-8, with/without TRAIL, luminescence panel (AID 651596)
Conditions: NB7 neuroblastoma + caspase-8, TRAIL sensitization, luminescence viability, with TRAIL, mean of runs, at 10 µM, stronger effect = higher value

First: O=Nc1ccc(NO)c2ccccc12
Second: O=C(Nc1ccc2ccccc2c1)c1ccccc1O
The activity of the first is higher: 79.8% for the first, 64.2% for the second.

First: O=C(COC(=O)c1ccccc1C(=O)c1ccc(Cl)c([N+](=O)[O-])c1)NC1CCCCCC1
Second: CCOC(=O)c1sc(NC(=O)c2cccc(S(=O)(=O)N3CCc4ccccc43)c2)c(C#N)c1C
The activity of the first is higher: 98.1% for the first, 53.4% for the second.

Compared with `CCOc1ccccc1NC(=O)c1nc(S(=O)(=O)Cc2ccccc2)ncc1Cl`, `CCS(=O)(=O)c1ncc(Cl)c(C(=O)Nc2ccccc2OC)n1` is higher in activity: 79.4% for the first, 98.4% for the second.

Going from `CC(C)C[C@@H](CN1CCCC1CN1C(=S)NC[C@@H]1Cc1ccc(O)cc1)N1C[C@H](Cc2ccc(O)cc2)N(CC2CCCCCC2)C1=S` (stereo partly specified) to `Clc1ccc(Cn2ncc3c(N4CCN(c5ccccc5)CC4)ncnc32)cc1`, the activity rises from 18.3% to 69.5%.

First: COc1cc(NC(=O)Cn2ncc(Cl)c(Cl)c2=O)c(C)cc1[N+](=O)[O-]
Second: Cc1ccc(C(=O)Nc2cccc(C(F)(F)F)c2)cc1NC(=O)c1nccnc1N
The activity of the first is higher: 99.2% for the first, 50.6% for the second.

First: COc1ccc(N(Cc2cc(=O)[nH]c3ccccc23)C(=O)CCl)cc1
Second: COc1ccc(-c2cc(-c3nc4ccccn4c3NCc3ccccc3)ccc2OC)cc1
The activity of the first is higher: 99.3% for the first, 93.2% for the second.

Compared with `Cn1ncc2c(O/N=C(\N)c3ccc(C(C)(C)C)cc3)ncnc21`, `Cc1nn(-c2ccccc2)c(Cl)c1C(=O)N1CCN(c2ncnc3c2cnn3-c2ccccc2)CC1` is lower in activity: 98.5% for the first, 82% for the second.

System: not listed separately
Assay: as above
Conditions: NB7 neuroblastoma + caspase-8, without TRAIL, luminescence viability, without TRAIL, mean of runs, at 10 µM

First: O=Nc1ccc(NO)c2ccccc12
Second: O=C(Nc1ccc2ccccc2c1)c1ccccc1O
The activity of the first is lower: 47.2% for the first, 52.8% for the second.

Compared with `O=C(COC(=O)c1ccccc1C(=O)c1ccc(Cl)c([N+](=O)[O-])c1)NC1CCCCCC1`, `CCOC(=O)c1sc(NC(=O)c2cccc(S(=O)(=O)N3CCc4ccccc43)c2)c(C#N)c1C` is lower in activity: 97.2% for the first, 41.3% for the second.

Compared with `CCOc1ccccc1NC(=O)c1nc(S(=O)(=O)Cc2ccccc2)ncc1Cl`, `CCS(=O)(=O)c1ncc(Cl)c(C(=O)Nc2ccccc2OC)n1` is lower in activity: 99.5% for the first, 99% for the second.

Compared with `CC(C)C[C@@H](CN1CCCC1CN1C(=S)NC[C@@H]1Cc1ccc(O)cc1)N1C[C@H](Cc2ccc(O)cc2)N(CC2CCCCCC2)C1=S` (stereo partly specified), `Clc1ccc(Cn2ncc3c(N4CCN(c5ccccc5)CC4)ncnc32)cc1` is higher in activity: 52% for the first, 66.8% for the second.

Compared with `COc1cc(NC(=O)Cn2ncc(Cl)c(Cl)c2=O)c(C)cc1[N+](=O)[O-]`, `Cc1ccc(C(=O)Nc2cccc(C(F)(F)F)c2)cc1NC(=O)c1nccnc1N` is lower in activity: 99.3% for the first, 39% for the second.

Going from `COc1ccc(N(Cc2cc(=O)[nH]c3ccccc23)C(=O)CCl)cc1` to `COc1ccc(-c2cc(-c3nc4ccccn4c3NCc3ccccc3)ccc2OC)cc1`, the activity falls from 99.5% to 88.6%.

Going from `Cn1ncc2c(O/N=C(\N)c3ccc(C(C)(C)C)cc3)ncnc21` to `Cc1nn(-c2ccccc2)c(Cl)c1C(=O)N1CCN(c2ncnc3c2cnn3-c2ccccc2)CC1`, the activity falls from 98.8% to 59.6%.
